Results filed as inconclusive are left out. The source made the active and inactive calls. Calls follow the shape of the dose curve; as a rule, active = well fitted inhibition curve with a large enough effect; inconclusive = small, poorly fitted or top-dose-only effect, or effect the other way; inactive = flat fitted curve, though single readings scatter.
Molecular target: Ubiquitin carboxyl-terminal hydrolase 2 (Homo sapiens) (UniProt O75604)
Assay: Confirmation Assay for Inhibitors of Ubiquitin-specific Protease USP2a Using CHOP2 as the Reporter; also: nearly all actives have a fitted effect of over 55% in size;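 as to activity change, negative = inhibition: plate controls were DMSO wells for no effect and full inhibition by NEM control for full effect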
Details: USP2 core, Ub-CHOP2 coupled reporter fluorescence; series mostly up to 38.3 µM; activity change, negative = inhibition: at the top concentration
Procedure, shortened: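 Ub-CHOP2 cleavage coupled to reporter activation was read by fluorescence after 60 min at RT, with 25 nM final Ub-CHOP2 and substrate. Enzyme (10 nM final USP2 core) first sat 30 min with compound; data were normalized to NEM and fitted to concentration-response curves.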
Potency is read from the fitted curve at half-maximal effect.

Ubiquitin carboxyl-terminal hydrolase 2 (Homo sapiens), sequence (O75604 whole entry, looked up): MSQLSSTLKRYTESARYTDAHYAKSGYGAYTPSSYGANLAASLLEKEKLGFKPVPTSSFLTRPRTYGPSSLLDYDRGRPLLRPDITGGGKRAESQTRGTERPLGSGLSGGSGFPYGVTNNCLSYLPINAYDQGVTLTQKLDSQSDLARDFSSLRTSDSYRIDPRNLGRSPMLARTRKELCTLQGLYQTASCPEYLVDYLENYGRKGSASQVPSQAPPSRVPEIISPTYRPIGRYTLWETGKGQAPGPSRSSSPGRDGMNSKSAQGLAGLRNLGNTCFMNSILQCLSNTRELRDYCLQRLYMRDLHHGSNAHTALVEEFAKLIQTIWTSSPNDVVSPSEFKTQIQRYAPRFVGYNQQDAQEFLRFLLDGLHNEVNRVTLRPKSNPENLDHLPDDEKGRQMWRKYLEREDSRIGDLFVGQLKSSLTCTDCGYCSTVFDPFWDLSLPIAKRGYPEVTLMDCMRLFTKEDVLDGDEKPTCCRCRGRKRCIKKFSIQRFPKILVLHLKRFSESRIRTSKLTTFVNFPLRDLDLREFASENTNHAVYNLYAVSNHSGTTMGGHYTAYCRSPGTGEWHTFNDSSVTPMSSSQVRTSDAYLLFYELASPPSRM

Row | Compound | activity change, negative = inhibition | Potency
1 | CCNC(=S)N/N=C/c1cn(Cc2ccc(F)cc2)c2ccccc12 | 2.36% (inactive) | 
2 | COc1ccc(S(=O)(=O)N2CCCC2C(=O)NCc2cccs2)cc1 (centres undefined) | 2.04% (inactive) | 
3 | COc1ccccc1C1NC(c2ccccc2OC)C(C)C(=O)C1C (centres undefined) | 1.67% (inactive) | 
4 | C[C@H](CO)N1C[C@H](C)[C@@H](CN(C)S(=O)(=O)c2cccs2)Oc2c(NC(=O)Nc3ccc4c(c3)OCO4)cccc2C1=O | 1.42% (inactive) | 
5 | CC(C)c1ccc2c(c1)c(SC(C)(C)C)c(CC(C)(C)C(=O)O)n2Cc1ccc(Cl)cc1 |  | 6.56 µM (active)
6 | CN1CCN(CCCCOc2ccc(F)cc2)CC1 | -1.91% (inactive) | 
7 | O=C(O[C@@H]1OC2COC(=O)c3cc(O)c(O)c(O)c3-c3c(cc(O)c(O)c3O)C(=O)O[C@@H]([C@H]1O)[C@@H]2O)c1cc(O)c(O)c(O)c1 |  | 16.5 µM (active)
8 | O=C(Cc1ccc(S(=O)(=O)N2CCOCC2)s1)NCCC(c1ccccc1)c1ccccc1 | -17% (inactive) | 
9 | CCNc1sc(C(=O)c2cccs2)c(N)c1-c1nc2ccccc2s1 | -0.21% (inactive) | 
10 | Cc1ccc(C(=O)NCCNS(=O)(=O)c2ccccc2)cc1 | 3.38% (inactive) | 
11 | CC1(C)CC(=O)C2=C(C1)NCN(CCCN1CCOCC1)C2 | 0.351% (inactive) | 
12 | CCOC(=O)C1CCCN(CC(=O)Nc2c(C(=O)OC)[nH]c3ccc(C)cc23)C1 (centres undefined) | -1.36% (inactive) | 
13 | COC(=O)c1[nH]c2cc(OC)ccc2c1N | 3.18% (inactive) | 
14 | O=C(NCCN1C(=O)CSC1=O)C1CC(=O)N(c2ccccc2)C1 (centres undefined) | 3.9% (inactive) | 
15 | C[C@@H]1CN([C@H](C)CO)C(=O)c2cc(NS(=O)(=O)c3ccc(F)cc3)ccc2O[C@@H]1CN(C)Cc1ccc(Cl)c(Cl)c1 | -2.62% (inactive) | 
16 | CN(C)CCOCCP(=O)(c1ccccc1)c1ccccc1 | 3.55% (inactive) | 
17 | CC(C)(C)NC(=O)C(c1ccco1)N(C(=O)c1ccc(CN2CCOCC2)o1)c1ccccc1 (centres undefined) | 0.713% (inactive) | 
18 | CCOC(=O)N1CCN(CC(=O)n2c(C)c(C)c3ccccc32)CC1 | -2.29% (inactive) | 
19 | COc1ccc(NC(=O)CSc2ncccc2C(=O)OC(C)C)cc1OC | 1.81% (inactive) | 
20 | CCCNC(=O)CS(=O)Cc1nc(-c2ccccc2C)oc1C (centres undefined) | 1.7% (inactive) | 

Row | Compound | activity change, negative = inhibition | Potency
21 | Oc1ccccc1/C=N/Nc1ncc(Br)cn1 | -2.24% (inactive) | 
22 | COC(=O)c1ccccc1NC(=O)CSc1nc(O)cc(=O)n1C1CCCC1 | -0.685% (inactive) | 
23 | Cc1ccc(/C(O)=C/C(=O)C(=O)NNC(=O)C(O)(c2ccccc2)c2ccccc2)cc1 |  | 14.7 µM (active)
24 | N#Cc1c(NC(=O)CSc2ncnc3sccc23)oc(-c2ccco2)c1-c1ccco1 |  | 13.1 µM (active)
25 | COC(=O)CSc1nc2c(c(-c3ccco3)c1C#N)CCCC2 | 0.57% (inactive) | 
26 | Cc1cc(C)c(NC(=O)C[N+](C)(C)CC(O)COc2cccc3ccccc23)c(C)c1 (centres undefined) | 0.237% (inactive) | 
27 | CCOc1ccccc1C(=O)NC1CC2CCCC(C1)N2C1CC1 (centres undefined) | 5.99% (inactive) | 
28 | O=C(O)C1Nc2c(O)cc(Cl)c([N+](=O)[O-])c2C2C=CCC12 (centres undefined) |  | 9.27 µM (active)
29 | COc1ccc(/C=C2/SC(=S)N(c3ccc(S(=O)(=O)Nc4nccs4)cc3)C2=O)cc1 |  | 13.1 µM (active)
30 | CC(C)c1ccc(Nc2nnc(SCC(=O)c3nnc(-c4ccccc4)o3)s2)cc1 |  | 6.56 µM (active)
31 | CCOC(=O)Cn1c(=O)oc2cc(S(=O)(=O)Nc3cc(Cl)ccc3OC)ccc21 | 3.99% (inactive) | 
32 | CCOC(=O)c1[nH]c2ccc(OC)cc2c1NC(=O)CCN1CCC(C)CC1 | -3.28% (inactive) | 
33 | Cc1ccc(S(=O)(=O)N2CCOCC2)cc1NC(=O)CN1C(=O)NC(C)(c2ccc(Cl)cc2Cl)C1=O (centres undefined) | 4.88% (inactive) | 
34 | O=C(Cc1cc(=O)[nH]c(=O)[nH]1)NCC1CCCO1 (centres undefined) | 2.54% (inactive) | 
35 | CC1=NC(C(F)(F)F)(C(F)(F)F)C2=C(CC(C)(C)CC2=O)N1Cc1ccco1 | -1.12% (inactive) | 
36 | O=C(COC(=O)c1cc(-c2ccc(Cl)s2)nc2ccccc12)NCc1ccco1 |  | 18.5 µM (active)
37 | O=C(CSc1nc2ccccc2s1)NCCCN1CCOCC1 | 3.93% (inactive) | 
38 | CCOc1ccccc1N1C(=O)CC(Nc2ccc(N3CCOCC3)cc2)C1=O (centres undefined) | -2.19% (inactive) | 
39 | COC(=O)c1nnn(-c2nonc2N)c1CSc1ccccn1 | -1.34% (inactive) | 
